Hsp70 activator – Hsp70 transcriptional activators, primary screen, cell-based, HeLa, Hsp70 promoter luciferase, luminescence, 10 µM; HeLa Hsp70 promoter luciferase reporter; scaled: vehicle 0, proteasome-inhibitor control 100%; activation, % at 10 µM; hit rate 0.04% among 200,000; AID 1203, 2008;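 active means activation above the mean across all tested compounds plus 3 SD, cutoff set per campaign, cut at about 5.5% in these data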;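 further: 100% = MG132 at 30 µM as the positive control and 0% = DMSO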
S1P4 agonist – S1P4 receptor agonists, primary screen, cell-based. S1P4-expressing cell line, agonist reporter assay. activation, % at 4.98 µM. hit rate 0.35% among 220,000; in the data active means activation above about 11%;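 further: 0% = DMSO vehicle and 100% = reference agonist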
AI-2 QS mod – Vibrio harveyi AI-2 quorum sensing modulators, primary screen, JMH597 strain, luminescence/OD600 ratio; Vibrio harveyi JMH597 AI-2 luminescence/OD600 ratio, 9 h; active compounds read low; strain lacks LuxN and CqsS sensors; 0 = neutral-control median; hit rate 0.4% among 300,000; activity change, % at 7.5 µM; in the data active means activity change below about -75%, passing the limit was not always enough;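 further: luminescence divided by OD600 gain over 9 h not by final OD600 alone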
S1P3 antag-1 – S1P3 receptor antagonists, primary screen, cell-based; inhibition, % at 4.98 µM; CHO S1P3 NFAT-BLA reporter, FRET fluorescence, antagonist mode; hit rate 0.27% among 170,000; AID 485, 2006; Sphingosine 1-phosphate receptor 3 (Homo sapiens), Q99500;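 active means inhibition above the plate cutoff, the mean inhibition of test wells on that plate plus 3 SD, cut at about 28% in these data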;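 further: cells challenged with S1P at its EC80 of 0.8 µM; blue over green emission ratio from cleaved BLA substrate after 4 h stimulation; 0% = S1P-stimulated wells and 100% = unstimulated DMSO-only wells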
Target sequence (Q99500 whole entry, looked up): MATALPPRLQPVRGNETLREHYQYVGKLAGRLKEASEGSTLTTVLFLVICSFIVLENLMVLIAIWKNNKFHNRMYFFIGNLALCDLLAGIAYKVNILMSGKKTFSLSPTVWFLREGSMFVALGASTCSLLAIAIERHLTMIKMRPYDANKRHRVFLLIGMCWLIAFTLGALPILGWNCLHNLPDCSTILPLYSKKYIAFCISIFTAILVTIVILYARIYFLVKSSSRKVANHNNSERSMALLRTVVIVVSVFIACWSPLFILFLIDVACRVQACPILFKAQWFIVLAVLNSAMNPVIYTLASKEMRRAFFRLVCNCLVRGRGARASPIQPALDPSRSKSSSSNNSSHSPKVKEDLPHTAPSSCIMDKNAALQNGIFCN
S1P4 antag – S1P4 receptor antagonists, primary screen, cell-based; hit rate 0.26% among 220,000; S1P4-expressing cells, antagonist mode, reporter read-out; inhibition, % at 4.98 µM; Sphingosine 1-phosphate receptor 4 (Homo sapiens), O95977; in the data active means inhibition above about 29%;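 further: 0% = wells stimulated with agonist and 100% = vehicle wells without agonist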
S1P3 antag-2 – S1P3 receptor antagonists, retest, confirmation, cell-based. shares compounds with S1P3 antag-1. hit rate 30% among 240. AID 1429, 2008. inhibition, % at 4.98 µM. CHO S1P3 NFAT-BLA reporter, FRET, antagonist mode;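 active means inhibition above the hit threshold that was computed for the earlier primary screen, cut at about 30% in these data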;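 further: 0% = S1P-stimulated wells and 100% = unstimulated DMSO-only wells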
Hsp70 act dose – Hsp70 transcriptional activators, dose response, cell-based, HeLa, Hsp70 promoter luciferase, luminescence, triplicate. shares compounds with Hsp70 activator. HeLa hsp70.1pr-luc reporter. calls only at 99 µM. hit rate 10% among 70;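 active means over 50% activation at some tested dose; inactive means under 50% activation at every tested dose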
S1P4 antag conf – S1P4 receptor antagonists, human, confirmation, cell-based; shares compounds with S1P4 antag; S1P4-expressing cell line, antagonist mode, reporter read-out; inhibition, % at 4.98 µM; hit rate 71% among 520; in the data active means inhibition above about 30%
S1P1 antag – S1P1 receptor antagonists, human, counter-screen for S1P4 antagonist project, cell-based. shares compounds with S1P4 antag. cell-based S1P1 antagonist counterscreen, inhibition. inhibition, % at 4.98 µM. hit rate 37% among 520. AID 1564, 2009; in the data active means inhibition above about 40%;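 further: receptor stimulated with S1P near its EC80; 0% = agonist stimulated wells and 100% = vehicle only wells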
Active calls of the source: *; i = inactive; . = no result shown; + = active, no number. Only some compounds are listed: those with a hit (about 0.97% of all), similar ones and a draw of the others.

SMILES	Hsp70 activator	S1P4 agonist	AI-2 QS mod	S1P3 antag-1	S1P4 antag	Hsp70 act dose	others
O=C(COC(=O)c1ccc(F)cc1)Nc1ccc(Cl)cn1	.	1	36	-9	8	.
Cn1c(CCN2CCOCC2)nc2cc(NC(=O)COc3ccc(Cl)cc3)ccc21	8.7*	2	27	-37	16	i
CC(C(=O)Nc1cccnc1)c1ccc([N+](=O)[O-])cc1 (stereo not drawn)	0	3	12	-11	-22	.
CCOc1ccc(C2C=C(c3ccc(F)cc3)Nc3ncnn32)cc1 (stereo not drawn)	0	0	10	17	-7	.
COc1cc(OC)cc(N2C(=O)CSCC2=O)c1	.	1	14	-1	-2	.
COc1cc(OC)nc(-n2ncc(Br)c(Br)c2=O)n1	30*	0	.	11	11	+
O=C(Nc1ccc(F)cc1)Nc1cc(OCC(F)(F)F)cc(OCC(F)(F)F)c1	0	-1	16	35*	100*	.	S1P3 antag-2=10;S1P4 antag conf=110*;S1P1 antag=-29
CCOC(=O)/C(=C\c1cccnc1)C(=O)c1cc(C(C)=O)c(Nc2ccccc2)s1	17*	-6	50	.	63*	i
O=C(CSc1nccc(=O)[nH]1)NC1CCCC1	.	.	7	.	.	.
O=C1NC(=O)C2(COC3(CCCC3)OC2)S1	28*	1	12	-18	3	i
CC1=NOC(=O)/C1=C\c1ccc(-c2ccc(Cl)cc2Cl)o1	5.8*	2	22	.	-28	i
N#Cc1ccc(NC(=O)c2nc(-c3ccccc3)n(-c3ccccc3)n2)cc1	6.7*	-2	16	.	-2	i
CC(C)C(=O)N1CCN(c2ccc(NC(=O)c3ccc([N+](=O)[O-])o3)cc2Cl)CC1	74*	-3	.	2	47*	i
CN(Cc1ccco1)C(=O)Cn1nc(-c2ccc(Cl)cc2)ccc1=O	9.3*	1	3	-7	-25	i
CCCCN(C)CC(O)Cn1cc(/C=C/C(=O)c2cccs2)c2ccccc21 (stereo not drawn)	0	2	0	33*	47*	.	S1P3 antag-2=16;S1P4 antag conf=61*;S1P1 antag=88*
O=C(OCn1ncc(Cl)c(Cl)c1=O)c1ccccc1Cl	7.4*	-8	5	.	18	+
Cc1cnc(C(=O)Oc2ccc(-c3ccccc3)cc2)cn1	.	.	6	.	.	.
COc1ccccc1C(C)Nc1nc(-c2cccnc2)nc2ccccc12 (stereo not drawn)	.	.	25	.	.	.
O=C(CSc1nnnn1-c1ccc2c(c1)OCCO2)N1CCN(C(=O)c2ccco2)CC1	0	1	3	-17	-4	.
Cc1cc(=O)c2ccccc2n1Cc1ccccc1	-1	3	4	-2	-9	.
Cc1ccc(NC(=O)Cc2c(O)c3ccccc3[nH]c2=O)c(C)c1	.	1	17	4	-18	.
CC(CC1CC(C)(C)OC1=O)C(=O)Nc1ccc([N+](=O)[O-])cc1 (stereo not drawn)	5.6*	1	15	0	0	i
CCOC(=O)C1(Cc2ccccc2C(F)(F)F)CCN(C2CCN(C(C)=O)CC2)CC1	0	2	18	-4	-6	.
Cc1ccc(O)c(CNc2nccs2)c1	.	.	-39	.	.	.
O=C(OCn1ncc(Cl)c(Cl)c1=O)c1ccc(F)cc1	13*	-5	-6	.	-18	i
